Assay results reported in the supplement of paper PMC3545927.
The other results are listed elsewhere or left out. How many sequences the whole screen found active is unknown.

Target: furin, P09958
Test: furin cleavage Z-score vs untreated control; higher = more cleavage, active = 3.5 or more, inactive = 1 or less, 8 variable residues between constant flanks
Experimental: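 Multiplexed peptide-cDNA fusion cleavage assay. 8-mer variable peptides flanked by constant Cys-Ala (N-term) and Ala-Gly-Asn-Ala-Ser-Ala-Ser-Ala (C-term) and conjugated to a cDNA oligonucleotide were bead-immobilised via the N-terminus. They were treated with purified furin at a 1:10 enzyme:substrate ratio in 50 mM HEPES pH 7.5, 1 mM CaCl2, 100 mM NaCl for 7.5, 15 or 30 min. Released cDNA was counted by next-generation sequencing, and log counts versus no-furin controls were lowess-adjusted and converted to robust Z-scores.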

furin, P09958, sequence (P09958 whole entry): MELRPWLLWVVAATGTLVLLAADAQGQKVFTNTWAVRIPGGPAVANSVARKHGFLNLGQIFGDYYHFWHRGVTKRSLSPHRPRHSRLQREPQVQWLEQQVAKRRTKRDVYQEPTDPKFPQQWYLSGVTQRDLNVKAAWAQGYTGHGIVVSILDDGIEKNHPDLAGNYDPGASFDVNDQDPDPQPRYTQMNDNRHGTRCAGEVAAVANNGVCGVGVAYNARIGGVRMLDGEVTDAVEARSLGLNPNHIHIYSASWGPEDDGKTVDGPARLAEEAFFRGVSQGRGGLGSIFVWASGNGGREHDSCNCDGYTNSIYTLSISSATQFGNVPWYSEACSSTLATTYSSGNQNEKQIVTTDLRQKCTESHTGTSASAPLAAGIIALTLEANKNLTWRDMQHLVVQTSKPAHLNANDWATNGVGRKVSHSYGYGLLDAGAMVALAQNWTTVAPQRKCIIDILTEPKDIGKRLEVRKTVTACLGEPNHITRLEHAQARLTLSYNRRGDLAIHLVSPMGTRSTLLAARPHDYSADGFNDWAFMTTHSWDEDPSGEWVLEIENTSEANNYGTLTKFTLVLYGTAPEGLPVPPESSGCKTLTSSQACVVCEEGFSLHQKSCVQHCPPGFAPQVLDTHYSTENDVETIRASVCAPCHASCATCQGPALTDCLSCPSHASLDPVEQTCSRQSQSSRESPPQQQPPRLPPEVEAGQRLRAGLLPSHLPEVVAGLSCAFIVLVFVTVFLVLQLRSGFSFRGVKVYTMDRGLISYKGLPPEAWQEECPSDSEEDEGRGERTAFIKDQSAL

Sequence | furin cleavage Z-score (7.5 min) | furin cleavage Z-score (15 min) | furin cleavage Z-score (30 min)
CAMEECSQELAGNASASA [HC1752] | 0.357 (inactive) | -0.13 (inactive) | -0.468 (inactive)
CAVGIFRAAVAGNASASA [HC749] | -0.179 (inactive) | -0.141 (inactive) | 0.209 (inactive)
CAARVCSCLWAGNASASA [HC525] | -1.84 (inactive) | -1.52 (inactive) | 1.13
CAEKEVPCHRAGNASASA [HC2454] | 0.758 (inactive) | -0.375 (inactive) | 1.43
CAGIDPNIRTAGNASASA [HC797] | -1.41 (inactive) | -0.301 (inactive) | -1.74 (inactive)
CAHEGREKRHAGNASASA [FS-1630] | 7.09 (active) | 9.28 (active) | 8.39 (active)
CAPTGREKRPAGNASASA [FS-75] | 0.811 (inactive) | 0.063 (inactive) | 0.807 (inactive)
CALLRRQIRTAGNASASA [FS-1642] | 6.82 (active) | 8.8 (active) | 8.78 (active)
CATLRRYKRHAGNASASA [FS-964] | 11.2 (active) | 10.9 (active) | 8.76 (active)
CALLWRQEMGAGNASASA [HC1276] | 1.14 | 0.0716 (inactive) | 0.841 (inactive)
CADQRPYCWHAGNASASA [HC401] | 0.793 (inactive) | -0.215 (inactive) | 1.33
CAETPCHRPSAGNASASA [HC2338] | -0.427 (inactive) | -0.0389 (inactive) | 1
